# Results from paper PMC7862700, “An all-to-all approach to the identification of sequence-specific readers for epigenetic DNA modifications on cytosine”.
# Legend:
# Assay in all cases: DAPPL (digital affinity profiling via proximity ligation, sequencing); 10 mM Tris-HCl pH 7.5, 50 mM NaCl, 1 mM DTT, 4% glycerol, room temperature, 30 min; GST-TFs on glutathione beads, 16-mer random dsDNA library, 0.1% formaldehyde crosslink after washing; high values mean tight binding
# Conditions in all cases: protein: recombinant; tags: N-terminal GST; dsDNA, one strand shown
# [1] = target: ETV1 (Homo sapiens, UniProt P50549 1-477)
# Chain of ETV1 (P50549 whole entry, the tested form may be a part): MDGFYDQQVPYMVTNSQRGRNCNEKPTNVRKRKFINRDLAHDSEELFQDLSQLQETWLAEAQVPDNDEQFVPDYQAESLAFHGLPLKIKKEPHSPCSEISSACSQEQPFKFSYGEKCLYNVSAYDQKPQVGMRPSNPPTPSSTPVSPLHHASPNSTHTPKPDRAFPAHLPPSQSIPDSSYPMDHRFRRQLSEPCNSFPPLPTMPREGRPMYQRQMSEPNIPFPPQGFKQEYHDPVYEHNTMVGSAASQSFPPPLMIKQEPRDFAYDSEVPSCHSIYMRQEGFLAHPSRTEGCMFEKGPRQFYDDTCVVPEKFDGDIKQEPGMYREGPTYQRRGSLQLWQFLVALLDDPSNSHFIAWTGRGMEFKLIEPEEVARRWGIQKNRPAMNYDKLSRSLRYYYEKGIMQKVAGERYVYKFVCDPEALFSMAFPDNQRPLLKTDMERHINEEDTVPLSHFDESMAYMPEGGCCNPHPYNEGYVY
# In short: (§1)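 In yeast, human transcription factors were expressed with a GST fusion, then pulled down on glutathione beads and given DNA barcodes. Pooled with a tag-only sample, they were exposed to 200 nmole of a 16-mer random double-stranded DNA library (Tris/NaCl/DTT/glycerol buffer, room temperature, 30 min), washed, crosslinked with 0.1% formaldehyde, proximity-ligated using BsaI/T4 ligase for 1 h at 37 °C, PCR-amplified and read on an Illumina NextSeq500. Each hexamer's frequency of reads for a factor, divided by the matching frequency for the tag-only sample, gives the binding signal.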
# [2] = target: T1, ERF (Homo sapiens, UniProt P50548 1-548)
# T1 sequence: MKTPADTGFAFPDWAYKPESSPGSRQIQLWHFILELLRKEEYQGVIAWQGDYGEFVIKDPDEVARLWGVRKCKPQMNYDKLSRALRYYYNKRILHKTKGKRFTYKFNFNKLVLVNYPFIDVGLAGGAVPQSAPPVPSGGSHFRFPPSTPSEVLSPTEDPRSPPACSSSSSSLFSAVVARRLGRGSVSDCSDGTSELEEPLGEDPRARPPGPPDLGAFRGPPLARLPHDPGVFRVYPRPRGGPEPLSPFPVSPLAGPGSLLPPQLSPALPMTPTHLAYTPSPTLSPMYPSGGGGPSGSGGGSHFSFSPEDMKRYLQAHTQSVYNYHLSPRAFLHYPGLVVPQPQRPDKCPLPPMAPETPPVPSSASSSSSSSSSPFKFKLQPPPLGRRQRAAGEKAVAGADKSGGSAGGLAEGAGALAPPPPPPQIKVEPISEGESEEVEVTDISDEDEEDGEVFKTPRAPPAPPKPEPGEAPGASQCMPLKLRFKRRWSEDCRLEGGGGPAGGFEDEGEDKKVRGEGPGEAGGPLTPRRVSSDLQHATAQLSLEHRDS
# In short: as §1
# [3] = target: T2, ETV3L (Homo sapiens, UniProt Q6ZN32 1-361)
# T2 sequence: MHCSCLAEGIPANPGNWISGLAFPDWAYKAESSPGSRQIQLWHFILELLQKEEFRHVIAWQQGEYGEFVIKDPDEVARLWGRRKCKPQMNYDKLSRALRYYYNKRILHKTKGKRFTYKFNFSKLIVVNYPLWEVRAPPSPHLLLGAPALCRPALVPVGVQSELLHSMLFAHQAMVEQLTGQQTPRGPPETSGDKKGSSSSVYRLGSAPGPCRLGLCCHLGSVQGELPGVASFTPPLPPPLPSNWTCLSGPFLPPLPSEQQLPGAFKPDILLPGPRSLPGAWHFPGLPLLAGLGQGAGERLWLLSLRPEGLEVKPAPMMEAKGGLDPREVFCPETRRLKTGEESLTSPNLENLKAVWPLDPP
# In short: as §1
# [4] = target: T3, ETS2 (Homo sapiens, UniProt P15036 1-469)
# T3 sequence: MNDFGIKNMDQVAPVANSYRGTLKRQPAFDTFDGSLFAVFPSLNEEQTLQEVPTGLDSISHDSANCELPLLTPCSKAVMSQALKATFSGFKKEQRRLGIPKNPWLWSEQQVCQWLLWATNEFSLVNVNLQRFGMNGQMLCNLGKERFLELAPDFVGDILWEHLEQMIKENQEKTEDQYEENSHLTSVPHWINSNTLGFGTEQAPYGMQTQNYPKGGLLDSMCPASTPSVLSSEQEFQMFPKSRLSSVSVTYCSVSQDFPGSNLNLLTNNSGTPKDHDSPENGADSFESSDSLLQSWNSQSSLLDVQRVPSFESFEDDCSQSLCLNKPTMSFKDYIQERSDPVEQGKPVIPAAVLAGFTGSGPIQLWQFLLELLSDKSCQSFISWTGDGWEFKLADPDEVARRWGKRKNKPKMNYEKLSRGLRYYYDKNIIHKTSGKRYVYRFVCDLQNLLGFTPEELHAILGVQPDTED
# In short: as §1
# [5] = target: T4, SPDEF (Homo sapiens, UniProt O95238 1-335)
# T4 sequence: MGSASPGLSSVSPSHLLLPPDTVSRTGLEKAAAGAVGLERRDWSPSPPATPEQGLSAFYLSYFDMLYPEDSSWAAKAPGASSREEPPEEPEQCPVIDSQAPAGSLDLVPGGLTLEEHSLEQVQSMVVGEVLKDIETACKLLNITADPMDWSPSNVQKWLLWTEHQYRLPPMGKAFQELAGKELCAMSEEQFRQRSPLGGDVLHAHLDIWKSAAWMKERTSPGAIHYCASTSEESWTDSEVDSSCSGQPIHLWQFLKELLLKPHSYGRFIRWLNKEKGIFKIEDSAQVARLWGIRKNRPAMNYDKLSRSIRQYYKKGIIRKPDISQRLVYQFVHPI
# In short: as §1
# [6] = target: T5, ETV7 (Homo sapiens, UniProt Q9Y603 1-341)
# T5 sequence: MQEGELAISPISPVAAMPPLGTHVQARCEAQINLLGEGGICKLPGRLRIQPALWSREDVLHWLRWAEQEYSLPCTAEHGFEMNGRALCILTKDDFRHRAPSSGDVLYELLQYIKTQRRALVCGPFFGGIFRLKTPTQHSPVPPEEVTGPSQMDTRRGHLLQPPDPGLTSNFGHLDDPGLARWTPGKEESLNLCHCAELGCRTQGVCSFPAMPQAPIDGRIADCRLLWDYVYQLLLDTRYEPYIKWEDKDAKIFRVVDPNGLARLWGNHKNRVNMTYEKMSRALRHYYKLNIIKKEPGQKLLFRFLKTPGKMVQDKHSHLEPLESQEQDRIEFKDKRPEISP
# In short: as §1
# [7] = target: T6, ELF5 (Homo sapiens, UniProt Q9UKW6-2 1-255)
# T6 sequence: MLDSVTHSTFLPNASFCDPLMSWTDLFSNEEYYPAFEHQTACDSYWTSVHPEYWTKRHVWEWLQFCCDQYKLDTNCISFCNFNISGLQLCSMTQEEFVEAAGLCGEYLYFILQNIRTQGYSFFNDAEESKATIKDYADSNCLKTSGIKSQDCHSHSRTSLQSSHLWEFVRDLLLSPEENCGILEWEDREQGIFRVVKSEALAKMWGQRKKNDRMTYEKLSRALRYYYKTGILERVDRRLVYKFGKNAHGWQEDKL
# In short: as §1
# [8] = target: T7, ETV3 (Homo sapiens, UniProt P41162-2 1-143)
# T7 sequence: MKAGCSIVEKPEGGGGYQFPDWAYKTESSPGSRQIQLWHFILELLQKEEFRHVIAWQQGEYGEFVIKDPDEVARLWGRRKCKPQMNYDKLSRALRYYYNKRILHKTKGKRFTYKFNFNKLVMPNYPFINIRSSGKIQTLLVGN
# In short: as §1
# [9] = target: ETV6 (Homo sapiens, UniProt P41212 1-452)
# Chain of ETV6 (P41212 whole entry): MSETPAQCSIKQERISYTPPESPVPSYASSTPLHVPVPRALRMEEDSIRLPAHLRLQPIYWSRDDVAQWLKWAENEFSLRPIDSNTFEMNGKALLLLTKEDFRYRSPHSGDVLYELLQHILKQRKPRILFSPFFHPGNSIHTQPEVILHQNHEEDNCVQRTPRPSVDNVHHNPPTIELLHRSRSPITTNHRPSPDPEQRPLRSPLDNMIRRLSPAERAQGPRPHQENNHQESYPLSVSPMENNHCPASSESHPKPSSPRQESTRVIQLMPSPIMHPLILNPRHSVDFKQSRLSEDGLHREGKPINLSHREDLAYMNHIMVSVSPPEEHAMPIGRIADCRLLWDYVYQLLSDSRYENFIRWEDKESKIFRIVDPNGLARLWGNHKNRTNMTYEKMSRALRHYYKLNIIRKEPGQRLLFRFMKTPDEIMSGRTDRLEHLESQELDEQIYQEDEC
# In short: as §1
sequence,measurement,setting,value
CCCCCA,binding signal,[1],"1.18 fold enrichment (6-mer frequency, TF over GST control)"
same,binding signal,[2],"1.06 fold enrichment (6-mer frequency, TF over GST control)"
same,binding signal,[3],"1.21 fold enrichment (6-mer frequency, TF over GST control)"
same,binding signal,[4],"1.19 fold enrichment (6-mer frequency, TF over GST control)"
same,binding signal,[5],"1.22 fold enrichment (6-mer frequency, TF over GST control)"
same,binding signal,[6],"1.11 fold enrichment (6-mer frequency, TF over GST control)"
same,binding signal,[7],"1.24 fold enrichment (6-mer frequency, TF over GST control)"
same,binding signal,[8],"1.3 fold enrichment (6-mer frequency, TF over GST control)"
same,binding signal,[9],"1.19 fold enrichment (6-mer frequency, TF over GST control)"
